From PubChem BioAssay
HT1080-NT tox – kills 2HG-producing HT-1080-NT fibrosarcoma cells. HT-1080-NT fibrosarcoma viability, CellTiter-Glo ATP luminescence, 48 h. Potency, µM (titrated, usually from 46.1 µM), for inactives: top-dose activity, negative = less viability, hits mostly cytotoxic. actives 1.6% (n = 360,000). AID 686970;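 note: NT is the 2HG producing partner of a matched IDH1 knockdown line; potency is the fitted concentration of half-maximal effect; 0% = DMSO-treated cells and -100% = media-only wells without cells; nearly all actives have a fitted effect of over 55% in size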
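HT-1080-NT; 750 cells/well; 5% FBS RPMI; 48 h compound, 37 degrees C; CellTiter-Glo luminescence; curve fitting and curve-class assignment.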
IL-1B inflam inh – blocks inflammasome-driven IL-1 beta release | THP-1 LPS/ATP IL-1B secretion, AlphaLISA, 16 h; stronger effect = lower value | AID 743279 | actives 4.7% (n = 360,000) | activity change, % at 57.5 µM; in the data active = activity change below about -50%; inconclusive = mostly about -30% to -49%
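Secreted IL-1B measured by AlphaLISA bead assay after 16 h compound exposure of THP-1 cells; compounds (final up to 57.5 uM) added 1 h before LPS (250 ng/mL) and ATP (1.25 mM) stimulation; lower signal means less secretion.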
DT40 TDP1 CPT – growth inhibition of DT40 Tdp1-/-;hTDP1 cells with camptothecin (screen for TDP1 inhibitors). actives 12% (n = 420,000). chicken DT40 Tdp1-/-;hTDP1 cells + 20 nM CPT, ATP luminescence, 48 h. Potency, µM (doses to about 46.2 µM), for the others: at the highest dose activity change, negative = growth inhibition, most hits filed as inhibitors; note: potency is the fitted concentration of half-maximal effect; nearly all actives have a fitted effect of over 55% in size
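Cell growth measured by CellTiter-Glo luminescence after a minimum 48 h, 37 C compound exposure with 20 nM CPT in Tdp1-knockout DT40 cells stably expressing hTDP1, seeded 400/well; qHTS titration format.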
DT40 TDP1 no CPT – qHTS for Inhibitors of human tyrosyl-DNA phosphodiesterase 1 (TDP1): qHTS in cells in absence of CPT | DT40 Tdp1-/- hTDP1 cells, no CPT, ATP luminescence, 48 h | Potency, µM (titrated, usually from 46.2 µM), inactives show top-dose activity change, negative = growth inhibition, actives largely listed as inhibitors | actives 15% (n = 420,000) | AID 686978, 2013; note: potency is the fitted concentration of half-maximal effect; nearly all actives have a fitted effect of over 55% in size
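No-CPT arm: Tdp1-/-;hTDP1 DT40 cells (400/well) plus compounds, incubated ≥48 hr at 37 °C. Readout CellTiter-Glo luminescence.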
HT1080 IDH1KD tx – kills HT-1080 cells with IDH1 knockdown. Potency, µM (doses to about 46.1 µM), for inactives: at the top dose activity, negative = toxicity, actives largely listed as cytotoxic. AID 686971. actives 2% (n = 360,000). HT-1080 IDH1 knockdown viability, ATP luminescence, 48 h;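 note: potency is the fitted concentration of half-maximal effect; 0% = DMSO wells and -100% = cell-free medium wells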
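Using the IDH1-knockdown HT-1080 line run in the same batch and compound series as the NT line, viability after 48 h at 37 °C was determined by CellTiter-Glo luminescence and expressed as % activity.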
* hit, by the source's call; ? = inconclusive; . = not tested or not shown; [ ] = remark or other dose. This is a sample that favours compounds with a hit; in the whole collection about 19% have one here. Unless noted, calls come from the whole dose curve; as a rule, active = well fitted curve in the direction sought with a large enough effect; inconclusive = small, poorly fitted or top-dose-only effect, or another doubt; inactive = no such curve, though single readings can be large; an effect the other way counts as inactive or inconclusive. Unless noted, % is set by controls: 0 for no effect and ±100 for the full control effect.

SMILES	HT1080-NT tox	IL-1B inflam inh	DT40 TDP1 CPT	DT40 TDP1 no CPT	HT1080 IDH1KD tx
COc1ccc(NC(=O)Cn2nnc(-c3ccccc3NS(=O)(=O)c3ccccc3)n2)cc1	-19%	7	23µM*	18µM*	?
COc1ccc(-c2cc(C3CCN(c4ccc(C(C)=O)cc4[N+](=O)[O-])CC3)[nH]n2)cc1	?	-71*	5.8µM*	5.2µM*	?
O=C(N[C@@H]1C/C=C\C[C@H](CC(=O)N(CCO)Cc2ccccc2)C(=O)N[C@@H](Cc2ccccc2)COC1=O)OCC1c2ccccc2-c2ccccc21	-10%	17	16µM*	16µM*	-12%
O=C(COC(=O)CC1CC2CCC1C2)Nc1ccc(Cl)c(S(=O)(=O)N2CCOCC2)c1 (centres undefined)	-14%	44	16µM*	?	?
Cc1nc2nc(C)c(CCC(=O)NCc3ccc4c(c3)OCO4)c(C)n2n1	3%	20	-1%	4%	6%
O=C1NCCc2onc(-c3ccc(Br)cc3)c21	16%	-13	?	?	2%
O=C(N/N=C/c1ccc[nH]1)c1ccc(Cl)cc1	-5%	0	-1%	-22%	3%
O=C(CCl)c1ccc(Cc2ncc(C(F)(F)F)cc2Cl)s1	-19%	-104*	3.3µM*	5.2µM*	-13%
CC(C)(C)C(=O)OCc1cc(=O)n2nc(C3CCCCC3)sc2n1	.	.	-19%	-28%	.
COc1ccc(NC(=O)C2Cc3c(-c4ccc(NC(C)=O)cc4)ccnc3O2)cc1OC (centres undefined)	-21%	-30	?	?	-25%
Cc1nc(C)c(-c2ccc(SCC(=O)Nc3cccc(C)c3C)nn2)s1	.	.	16µM*	21µM*	.
O=C(CSCc1ccccc1)NNC(=S)Nc1cccc(Cl)c1Cl	-2%	12	?	?	-7%
Cc1sc2ccccc2[n+]1C	.	.	4µM*	3.2µM*	.
Cc1sc2nc(CN(C(=O)NC3CCCCC3)C3CCCC3)[nH]c(=O)c2c1C	14%	-1	?	16µM*	10%
O=C(OCc1cn([C@H]2CN(CC3CCCCC3)[C@@H](c3ccccc3)C[C@@H]2O)nn1)c1ccccc1	9%	25	?	?	15%
Cc1cccc(N(C(=O)c2ccco2)C(C(=O)NC2CCCC2)c2cccnc2)c1C (centres undefined)	10%	-10	-10%	-26%	6%
CCN(CC)C(=O)c1cccc(NC(=O)CC23CC4CC(CC(C4)C2)C3)c1	-30%	4	?	?	-19%
O=C1c2ccccc2C(=O)C12OC2c1cccc2ccccc12 (centres undefined)	-20%	11	?	?	-4%
CCOC(=O)C1(CCCc2ccccc2)CCN(C(=O)c2cnc(C)cn2)CC1	-4%	-14	26µM*	21µM*	-2%
O=C(NNc1nc(N2CCOCC2)nc(N2CCOCC2)n1)c1ccccc1	8%	-1	?	?	14%
CCOC(=O)C1=C(C)N=c2s/c(=C3/C(=O)Nc4ccccc43)c(=O)n2C1c1ccc(C)cc1 (centres undefined)	-16%	60	26µM*	23µM*	-11%
COc1ccc(Oc2ncc3ncc(=O)n(C4CC4)c3n2)cc1	.	.	-5%	3%	.
COc1ccc(N(C)S(=O)(=O)c2cccc(C(=O)NC3CCCC3)c2)cc1	9%	?	?	?	-7%
O=C(NCc1ccccc1)c1ccc(Cn2c(=O)c3cccn3c3cccnc32)cc1	.	.	-6%	-23%	.
O=C(/C=C/c1ccc(OC(F)F)cc1)OCC(=O)N1CCN(C(=O)c2ccco2)CC1	12%	-2	?	?	5%
SMILES	HT1080-NT tox	IL-1B inflam inh	DT40 TDP1 CPT	DT40 TDP1 no CPT	HT1080 IDH1KD tx
O=C(NCCc1ccccc1)c1ccc2nc(N3CCOCC3)sc2c1	-2%	8	-7%	?	4%
CC(NC1=CC(=O)c2cccnc2C1=O)C(O)c1ccccc1 (centres undefined)	18µM*	-100*	1.5µM*	3.3µM*	6.5µM*
CCn1c2ccccc2c2cc(NC(=O)CSc3nnc(-c4cccc(F)c4)o3)ccc21	13µM*	-6	16µM*	15µM*	?
O=C(COc1ccc(F)c(Cl)c1)NC(=O)NC1CCCC1	8%	-13	-5%	-11%	19%
CCCCCCCCNS(=O)(=O)CCNCc1ccccc1	-5%	?	?	?	-3%
CC(C)(C)OCC(NC(=O)C(CC(N)=O)NC(=O)OC(C)(C)C)C(=O)OC(C)(C)C (centres undefined)	0%	-11	-10%	-9%	2%
COC(=O)c1ccc(NC(=O)CSc2nc(C)cc(=O)[nH]2)cc1	0%	13	-18%	-4%	8%
CC(C)(C)C1=C(C#N)C(c2cccnc2)C(C#N)=C(N)O1 (centres undefined)	8%	0	?	?	4%
CCN1CCN(CCC(=O)Nc2cccc(OC)c2)CC1	2%	-12	-28%	6%	-1%
Cc1cccc(N(C(=O)c2nsc(Cl)c2Cl)C(C(=O)NC2CCCC2)c2ccc(O)cc2)c1C (centres undefined)	-2%	-73*	?	?	-14%
CC(=O)Nc1cccc(C(=O)/C=C/c2ccc(F)cc2)c1	4%	-192*	2.3µM*	4.6µM*	12µM*
CS(=O)(=O)c1ccc(C(=O)N(CCc2ccccc2)Cc2ccccc2)cc1	0%	-2	-23%	-2%	-5%
COc1ccc(CN(C)Cc2nc3scc(-c4ccccc4)c3c(=O)[nH]2)cc1OC	-1%	12	13µM*	6.5µM*	7%
O=C(c1ccc2nc[nH]c2c1)N1CCN(c2ncc(C(F)(F)F)cc2Cl)CC1	-1%	-14	15µM*	18µM*	-15%
COc1ccc(CNC(=O)c2cc(-c3ccc(OC)cc3)nc3n[nH]c(-c4cccc([N+](=O)[O-])c4)c23)cc1	.	.	-4%	-20%	.
COc1ccccc1CNc1ncc(-c2ccccc2)n1C	-19%	0	26µM*	?	-5%
C[C@H]1CCC(=O)N(CCSc2ccc(Br)cc2)CC1	10%	-2	16µM*	18µM*	15%
Nc1nc2n(n1)C(c1c(F)cccc1Cl)CC(c1ccc(F)cc1)N2 (centres undefined)	2%	-8	-28%	-21%	5%
COc1ccc(N2CCN(C(=O)c3cccc(Br)c3)CC2)c([N+](=O)[O-])c1	-2%	?	23µM*	16µM*	5%
CCOc1ccc(/C=C/C(=O)c2c(O)cc(C)oc2=O)cc1	-11%	?	?	?	0%
